# Source: PubChem BioAssay (ICCB-Longwood Screening Facility, Harvard Medical School)
# RVFV N-RNA inh – inhibitors of RVFV nucleoprotein–RNA binding, primary screen, biochemical, fluorescence polarization | P21700 | % bound, % (test concentration not listed) | RVFV N-RNA binding; stronger effect = lower value | actives 0.1% (n = 20,000); in the data active = % bound below about 75%
# Target sequence (P21700 whole entry, looked up): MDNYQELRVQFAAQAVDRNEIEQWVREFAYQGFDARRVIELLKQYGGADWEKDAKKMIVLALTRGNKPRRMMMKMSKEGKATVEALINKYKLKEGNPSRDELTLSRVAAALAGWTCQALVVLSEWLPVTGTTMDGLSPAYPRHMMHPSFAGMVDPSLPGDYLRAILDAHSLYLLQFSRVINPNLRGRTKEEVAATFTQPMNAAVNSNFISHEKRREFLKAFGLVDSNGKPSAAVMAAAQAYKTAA
# Numbers without * were called inactive; ! = not active in a repeat. This excerpt belongs to a sample that is enriched for hits.
SMILES,RVFV N-RNA inh
CC(C)CC(=O)Nc1cc(C(F)(F)F)cc(C(F)(F)F)c1,93
CC1=C(C(=O)Nc2ccc(C)cc2)C(c2ccco2)n2c(nc3ccccc32)N1 (stereo not given),93
O=C(CN1CCOCC1)N/N=C/c1ccccc1,97
CCNC(=O)CC1S/C(=N\N=C\c2ccc(C)o2)NC1=O (stereo not given),95
CC(C)(C)C(=O)N(Cc1ccccc1)Cc1ccccc1,94
Cc1ccc(C(=O)Nc2ccc(S(=O)(=O)O)c3cc(S(=O)(=O)O)cc(S(=O)(=O)O)c23)cc1NC(=O)c1cccc(NC(=O)Nc2cccc(C(=O)Nc3cc(C(=O)Nc4ccc(S(=O)(=O)O)c5cc(S(=O)(=O)O)cc(S(=O)(=O)O)c45)ccc3C)c2)c1,6.7*!
CC(C)CN(CC(C)C)C(=O)Cn1cnc2ccccc21,108
COCCCn1c(-c2cccc(OC)c2)nc2nc3ccccc3nc21,95
COC(=O)C1=C(C)NC(=S)NC1/C=C/c1ccccc1 (stereo not given),96
CC1CCN(CC(=O)NCc2ccccc2)CC1,95
CCOC(=O)C(C#N)C(=O)c1ccc(NC(=O)c2ccccc2)cc1 (stereo not given),100
CCCN1CCC2(CC1)C1CN(CCC)CC=C1C(C#N)=C(N)C2(C#N)C#N (stereo not given),54*
CCN(CC)CCCC(C)Nc1c2ccc(Cl)cc2nc2ccc(OC)cc12 (stereo not given),34*
Cc1[nH]n(-c2ccc(Cl)cc2)c(=O)c1C=O,92
CC(CN(C)C)CN1c2ccccc2CCc2ccccc21 (stereo not given),94
Cc1ccccc1-c1n[nH]c(=S)n1/N=C/c1ccc(N(C)C)cc1,86
CCc1c(C)c2ccc(O)c(CN(C)C)c2oc1=O,92
C#CCn1c(=NC(=O)c2ccccc2)sc2cc(S(N)(=O)=O)ccc21,97
CC1=C(C(N)=O)C(/C=C/c2ccccc2)n2ncnc2N1 (stereo not given),29*
O=C(CSc1n[nH]c(=O)n1-c1cccnc1)c1ccc(N2CCOCC2)cc1,110
O=C(CCCN1C(=O)c2ccccc2C1=O)Nc1ccc(S(=O)(=O)NC2CCCCC2)cc1,88
Nc1ccc(-c2nc3cccnc3s2)cc1,98
CCOP(C)(=O)CN1CCOCC1 (stereo not given),91
Cc1ccc(Nc2cn[nH]c(=S)n2)cc1,93
CCCNC(=O)NCc1n[nH]c(=O)c2ccccc12,98
SMILES,RVFV N-RNA inh
CC[C@@]1(O)C(=O)OCc2c1cc1n(c2=O)Cc2cc3c(CN(C)C)c(O)ccc3nc2-1,44*
CC1CCN(Cc2c(O)ccc3c2O/C(=C\c2ccccc2)C3=O)CC1,56*
COc1cc(NC(C)CCCN)c2ncccc2c1 (stereo not given),95
CC(=O)Oc1ccccc1-c1ccccc1,86
Oc1ccccc1C=Nc1ccc(OC(F)(F)C(F)F)cc1,91
NC(=O)COc1ccc2ccc(=O)oc2c1,92
Cc1ccc(SCC(=O)N2CC(C)CC(C)C2)cc1 (stereo not given),87
c1ccc(C2C3=C(Nc4ncnn42)c2ccccc2OC3c2cccs2)cc1 (stereo not given),100
CO/N=C/c1nc2ccccc2s1,91
CCCC(CCC)C(=O)Nc1cc(C)c2c(=O)oc3ccccc3c2n1,97
CNC(=O)COc1ccc(S(=O)(=O)N2CCOCC2)cc1Cl,100
CC(C)C(=O)Nc1cccc(C(=O)Nc2ccccc2)c1,98
COc1ccccc1NC(=S)N1CCN(C2CCCCC2)CC1,98
CC(C)CNc1oc(COc2ccccc2F)nc1C#N,85
CN1CCC(N2CCCC(C(N)=O)C2)CC1 (stereo not given),92
Cn1nnc(-c2ccc(C(=O)O)cc2)n1,98
CSc1nc2ccccc2n1-c1ccccc1,94
C[C@H](N)CN1CCc2ccc(Br)cc21,72*
C/C(N)=C/C(=O)N1CCCCC1,87
Oc1ccc2nnc3c(Br)cnn3c2c1,41*
COc1ccccc1-n1ccnc1SCC(N)=O,102
CC(C)COc1ccc(C(=O)N(C)Cc2ccccc2)cc1,92
Cc1c(C(=O)n2cnc3ccccc32)oc2ccccc12,100
CS(=O)(=O)Nc1ccc(C(=O)NC23CC4CC(CC(C4)C2)C3)cc1,87
C/C=N/N=C1/NC(=O)C(CC(=O)Nc2cccc(C)c2C)S1 (stereo not given),101
SMILES,RVFV N-RNA inh
Cc1ccc2occ(CN3CC=C(c4ccc(F)cc4)CC3)c(=O)c2c1,100
CN(C)Cc1c(O)ccc2c1O/C(=C\c1ccccc1)C2=O,48*
CC(C)(C)NC(=O)COc1ccc(S(=O)(=O)N2CCOCC2)cc1,99
COc1ccc(-c2c(C)oc3cc(OCCN4CCOCC4)ccc3c2=O)cc1,94
CC1=NN(CCC#N)C(=O)/C1=C\c1ccc(N)cc1,106
CCN(CC)Cc1c(O)ccc2c1O/C(=C\c1ccc(C(=O)OC)cc1)C2=O,59
O=C1/C(=C/c2ccccc2)Oc2c1ccc(O)c2CN1CCOCC1,53*
NC(=O)C1CCN(C(=O)NC2CCCCC2)CC1,102
Brc1ccc(-c2nnc3sc(CN4CCc5ccccc54)cn23)cc1,93
COc1ccc(CCNC(=S)NCc2ccco2)cc1OC,96
Cn1c(/C(C#N)=C(\O)c2ccccc2)nc2ccccc21,95
Cc1ccc(NC(=O)c2ccco2)c(NC(=O)COc2ccc(I)cc2)c1,99
Cc1cccc(NC(=O)c2cccc(C)c2)c1,87
CC1CCN(Cc2c(F)cccc2F)CC1,99
C=CCn1c(CC(C)C)nnc1SCC(=O)Nc1ccc(OC)cc1,85
COc1ccc2nc3cc(Cl)ccc3c(Nc3cc(CN4CCCC4)c(O)c(CN4CCCC4)c3)c2n1,103
CCCCc1cc(=O)oc2c(CN(C)C)c(O)ccc12,92
CC(C)Nc1ccc(C(F)(F)F)cn1,98
CC(=O)Nc1ncc2c(n1)CC(c1ccc(Cl)cc1)CC2=O (stereo not given),102
CCC(=O)Nc1ccc(S(=O)(=O)N2CCCCC2CC)cc1 (stereo not given),93
CC1=C(C(N)=O)C(c2ccccc2F)NC(=O)N1 (stereo not given),89
CC(NC(=O)c1ccccc1)c1nnc(SCC(=O)c2ccccc2)n1C (stereo not given),107
O=C(N/N=C/c1ccncc1)C1CCCCC1,96
O=C(CC1S/C(=N/N=C/c2ccco2)NC1=O)Nc1ccc(Cl)cc1 (stereo not given),73*
O=C(O)c1ccc(-c2ccccc2)cc1,96
O=C1C=CC(=O)C(c2ccc(C(=O)O)cc2)=C1,52*
CCOC(=O)N1CCN(C(=O)c2ccc(NS(=O)(=O)c3ccccc3)cc2)CC1,100
COc1ccc2c(c1)O/C(=C\c1cccc(OC(=O)N3CCOCC3)c1)C2=O,97
